Assay results taken from PubChem BioAssay (EPA / NIEHS).
Inconclusive results are not listed. The source made the active and inactive calls. The calls were made as follows, unless noted: active = hit-call score of the fitted dose curve at least 0.9, where 1 is the maximum; inconclusive = response in the unintended direction; inactive = score below 0.9.

Experiments:
[1] = target: X-box-binding protein 1 (Homo sapiens) (UniProt P17861); assay: ATG_Xbp1_CIS: Attagene CIS-FACTORIAL HepG2 Assay for human X-box Binding Protein 1 (XBP1) (AID 2282972; active = hit-call score of the fitted dose curve at least 0.9, where 1 is the maximum; inactive = score below 0.9); conditions: HepG2 XBP1 cis-element reporter, Attagene multiplex; actives raise or lower the signal
Sequence of X-box-binding protein 1 (Homo sapiens) (P17861 whole entry, looked up, the tested form may be a part): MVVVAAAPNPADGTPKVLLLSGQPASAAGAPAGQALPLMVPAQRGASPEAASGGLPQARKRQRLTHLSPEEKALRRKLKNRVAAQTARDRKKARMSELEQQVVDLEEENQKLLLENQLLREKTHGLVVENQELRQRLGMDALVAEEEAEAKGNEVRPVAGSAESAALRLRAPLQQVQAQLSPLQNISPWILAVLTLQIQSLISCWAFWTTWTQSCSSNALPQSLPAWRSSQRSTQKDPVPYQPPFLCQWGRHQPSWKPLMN
Summary of the method: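 Read-out: fluorescent reporter mRNA fragments resolved by capillary electrophoresis after RT-PCR. Human HepG2 liver cells carried transfected cis-promoter reporter units and were exposed to chemicals for 24 hours. Gain or loss of signal fitted relative to DMSO baseline.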

[2] = target: Glucocorticoid receptor (Homo sapiens) (UniProt P04150); assay: ATG_GR_TRANS: Attagene TRANS-FACTORIAL HepG2 Assay for human Glucocorticoid Receptor (GR) (AID 2282978); conditions: HepG2 Attagene TRANS GR reporter, mRNA transcription;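 also: activators score as hits since higher reporter transcript over DMSO is fitted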
Sequence of Glucocorticoid receptor (Homo sapiens) (P04150 whole entry, looked up, the tested form may be a part): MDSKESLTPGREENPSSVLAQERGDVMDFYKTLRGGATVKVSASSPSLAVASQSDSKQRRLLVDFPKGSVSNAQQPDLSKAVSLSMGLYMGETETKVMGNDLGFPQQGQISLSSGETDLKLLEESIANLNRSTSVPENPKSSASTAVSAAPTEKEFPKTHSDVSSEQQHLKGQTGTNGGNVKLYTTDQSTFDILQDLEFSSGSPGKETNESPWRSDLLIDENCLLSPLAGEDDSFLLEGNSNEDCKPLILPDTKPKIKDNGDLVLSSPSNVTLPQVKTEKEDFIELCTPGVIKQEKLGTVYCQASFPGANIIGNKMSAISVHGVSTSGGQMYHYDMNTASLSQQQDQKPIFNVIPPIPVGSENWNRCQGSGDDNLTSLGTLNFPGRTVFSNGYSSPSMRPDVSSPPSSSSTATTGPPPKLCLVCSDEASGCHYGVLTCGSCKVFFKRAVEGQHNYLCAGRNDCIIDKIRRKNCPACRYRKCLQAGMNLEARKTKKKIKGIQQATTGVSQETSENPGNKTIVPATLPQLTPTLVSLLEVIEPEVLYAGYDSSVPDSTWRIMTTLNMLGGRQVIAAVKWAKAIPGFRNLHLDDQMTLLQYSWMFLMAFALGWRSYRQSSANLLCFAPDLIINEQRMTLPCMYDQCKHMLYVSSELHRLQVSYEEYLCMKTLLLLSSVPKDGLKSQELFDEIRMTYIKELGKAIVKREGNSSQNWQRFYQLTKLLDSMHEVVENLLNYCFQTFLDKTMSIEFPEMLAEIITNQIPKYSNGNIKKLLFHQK
Summary of the method: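 Exogenous NR-GAL4 fusion activity was assessed through induced GAL4-UAS reporter transcripts in transfected human HepG2 cells, quantified after 24 h by RT-PCR and fluorescent capillary electrophoresis with DMSO as baseline.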

[3] = target: Hepatocyte nuclear factor 4-alpha (Homo sapiens) (UniProt P41235); assay: ATG_HNF4a_TRANS: Attagene TRANS-FACTORIAL HepG2 Assay for human Hepatocyte Nuclear Factor 4 alpha (HNF4a) (AID 2282982); conditions: HepG2 HNF4a transactivation reporter, mRNA readout
Sequence of Hepatocyte nuclear factor 4-alpha (Homo sapiens) (P41235 whole entry, looked up, the tested form may be a part): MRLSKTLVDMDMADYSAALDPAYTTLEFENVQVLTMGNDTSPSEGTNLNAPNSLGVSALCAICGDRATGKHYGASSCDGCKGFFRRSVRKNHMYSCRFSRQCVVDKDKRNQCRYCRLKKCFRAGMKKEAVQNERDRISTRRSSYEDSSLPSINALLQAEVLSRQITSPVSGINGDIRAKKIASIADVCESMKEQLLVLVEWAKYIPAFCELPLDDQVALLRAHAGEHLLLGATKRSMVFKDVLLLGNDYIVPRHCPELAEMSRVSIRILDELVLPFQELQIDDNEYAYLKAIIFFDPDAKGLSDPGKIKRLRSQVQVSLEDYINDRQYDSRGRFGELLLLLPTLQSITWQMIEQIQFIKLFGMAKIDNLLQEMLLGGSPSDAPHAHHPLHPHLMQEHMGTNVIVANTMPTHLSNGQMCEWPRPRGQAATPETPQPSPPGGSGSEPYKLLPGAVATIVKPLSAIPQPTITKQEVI
Summary of the method: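 Endpoint reflects transcriptional activation of a GAL4-UAS reporter by an HNF4a-GAL4 chimera in transfected HepG2 cells, 24 h post-dosing. Fluorescence from RT-PCR products separated by capillary electrophoresis; DMSO baseline.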

[4] = ATG_M_32_TRANS: Attagene TRANS-FACTORIAL HepG2 Assay for M32 Transcription Factor (Internal Marker) (AID 2282984); conditions: HepG2 Attagene TRANS M32 internal marker reporter
Summary of the method: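 Internal-marker readout from a multiplexed transcription reporter panel. HepG2 cells were transfected with GAL4-UAS reporter units, treated 24 hours, and reporter transcript levels determined by fluorescence after RT-PCR and capillary separation.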

[5] = target: Transcriptional activator Myb (Homo sapiens) (UniProt P10242); assay: ATG_Myb_CIS: Attagene CIS-FACTORIAL HepG2 Assay for human Myeloblastosis (Myb) Proto-Oncogene Transcription Factor (AID 2282986; active = hit-call score of the fitted dose curve at least 0.9, where 1 is the maximum; inactive = score below 0.9); conditions: HepG2 Attagene CIS-FACTORIAL Myb reporter transcription; actives raise or lower the signal
Summary of the method: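 In this HepG2 transient-transfection format, cis-regulated reporter mRNA is quantified 24 h post-dosing by RT-PCR with capillary electrophoresis, fitted bidirectionally to DMSO baseline.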

[6] = target: Nuclear respiratory factor 1 (Homo sapiens) (UniProt Q16656); assay: ATG_NRF1_CIS: Attagene CIS-FACTORIAL HepG2 Assay for human Nuclear Respiratory Factor 1 (NRF1) Orphan Gene (AID 2282987; active = hit-call score of the fitted dose curve at least 0.9, where 1 is the maximum; inactive = score below 0.9); conditions: HepG2 NRF1 cis-element reporter, Attagene multiplex; actives raise or lower the signal
Sequence of Nuclear respiratory factor 1 (Homo sapiens) (Q16656 whole entry, looked up): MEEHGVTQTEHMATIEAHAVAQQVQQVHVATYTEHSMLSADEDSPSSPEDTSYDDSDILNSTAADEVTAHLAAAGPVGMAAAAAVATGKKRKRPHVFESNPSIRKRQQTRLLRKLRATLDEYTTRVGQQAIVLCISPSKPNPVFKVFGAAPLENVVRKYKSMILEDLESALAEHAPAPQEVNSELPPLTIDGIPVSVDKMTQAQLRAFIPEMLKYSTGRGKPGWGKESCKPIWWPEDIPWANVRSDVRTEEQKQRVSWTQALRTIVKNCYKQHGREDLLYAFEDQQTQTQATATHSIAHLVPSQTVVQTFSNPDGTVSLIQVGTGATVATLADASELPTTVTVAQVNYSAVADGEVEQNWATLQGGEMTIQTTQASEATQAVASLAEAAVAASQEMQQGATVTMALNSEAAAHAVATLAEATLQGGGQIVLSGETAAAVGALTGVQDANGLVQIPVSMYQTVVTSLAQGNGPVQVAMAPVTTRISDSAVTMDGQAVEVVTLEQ
Summary of the method: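 Using DMSO as baseline, gain- or loss-of-signal was fitted for reporter mRNA levels in HepG2 cells transiently transfected with cis-regulated reporter units. Samples were taken 24 h after dosing and read by RT-PCR with capillary electrophoresis.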

[7] = ATG_NFI_CIS: Attagene CIS-FACTORIAL HepG2 Assay for human Nuclear Factor I (NFI) (AID 2282989; active = hit-call score of the fitted dose curve at least 0.9, where 1 is the maximum; inactive = score below 0.9); conditions: HepG2 cis-regulatory reporter, NFI response element transcription; actives raise or lower the signal
Summary of the method: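 Reporter transcripts were measured by RT-PCR with fluorescent primer extension and capillary electrophoresis 24 h post-treatment. HepG2 cells carried transiently transfected cis-regulated reporter constructs reporting endogenous factor activity; gain or loss fitted against DMSO baseline.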

[8] = target: Nuclear receptor subfamily 1 group I member 3 (Homo sapiens) (UniProt Q14994); assay: ATG_CAR_TRANS: Attagene TRANS-FACTORIAL HepG2 Assay for human Constitutive Androstane Receptor (CAR) (AID 2282969); conditions: HepG2 Attagene TRANS-FACTORIAL CAR reporter;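 also: activators raise reporter mRNA above DMSO so AC50 marks induction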
Sequence of Nuclear receptor subfamily 1 group I member 3 (Homo sapiens) (Q14994 whole entry, looked up, the tested form may be a part): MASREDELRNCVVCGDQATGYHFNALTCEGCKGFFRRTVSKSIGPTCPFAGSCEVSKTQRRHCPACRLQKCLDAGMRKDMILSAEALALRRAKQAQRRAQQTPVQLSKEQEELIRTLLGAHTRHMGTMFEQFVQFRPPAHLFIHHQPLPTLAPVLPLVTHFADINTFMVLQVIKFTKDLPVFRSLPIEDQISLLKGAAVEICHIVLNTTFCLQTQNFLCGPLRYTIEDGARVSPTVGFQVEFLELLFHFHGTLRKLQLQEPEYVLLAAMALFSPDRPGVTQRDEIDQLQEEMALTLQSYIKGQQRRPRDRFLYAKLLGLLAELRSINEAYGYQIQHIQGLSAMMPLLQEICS
Summary of the method: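 Transiently transfected HepG2, multiplex TRANS reporters (CAR-Gal4 chimera driving GAL4-UAS reporter). 24 h dosing. Readout: reporter transcript by RT-PCR + capillary electrophoresis, fluorescence intensity; positive direction vs DMSO.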

[9] = ATG_M_19_TRANS: Attagene TRANS-FACTORIAL HepG2 Assay for M19 Transcription Factor (Internal Marker) (AID 2282974); conditions: HepG2 Attagene TRANS-FACTORIAL M19 internal marker reporter
Summary of the method: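 Using RT-PCR and capillary electrophoresis, reporter mRNA from transiently transfected human HepG2 cells was quantified following 24 h exposure; activity was fitted in the positive direction against DMSO.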

[10] = ATG_GAL4_TRANS: Attagene TRANS-FACTORIAL HepG2 Assay for GAL4 (Internal Marker) (AID 2282976); conditions: HepG2 Attagene TRANS GAL4 internal marker reporter
Summary of the method: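 RT-PCR/capillary electrophoresis readout of reporter mRNA. HepG2, transient MRTU transfection (GAL4-UAS reporters), 24 h compound exposure. Background-control endpoint, positive direction vs DMSO baseline.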

[11] = target: Estrogen-related receptor gamma (Homo sapiens) (UniProt P62508); assay: ATG_ERRg_TRANS: Attagene TRANS-FACTORIAL HepG2 Assay for human Estrogen-Related Receptor gamma (ERRg) (AID 2282977); conditions: HepG2 Attagene TRANS reporter, ERRg transactivation;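 also: hits increase reporter signal over DMSO so potencies reflect activators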
Sequence of Estrogen-related receptor gamma (Homo sapiens) (P62508 whole entry, looked up, the tested form may be a part): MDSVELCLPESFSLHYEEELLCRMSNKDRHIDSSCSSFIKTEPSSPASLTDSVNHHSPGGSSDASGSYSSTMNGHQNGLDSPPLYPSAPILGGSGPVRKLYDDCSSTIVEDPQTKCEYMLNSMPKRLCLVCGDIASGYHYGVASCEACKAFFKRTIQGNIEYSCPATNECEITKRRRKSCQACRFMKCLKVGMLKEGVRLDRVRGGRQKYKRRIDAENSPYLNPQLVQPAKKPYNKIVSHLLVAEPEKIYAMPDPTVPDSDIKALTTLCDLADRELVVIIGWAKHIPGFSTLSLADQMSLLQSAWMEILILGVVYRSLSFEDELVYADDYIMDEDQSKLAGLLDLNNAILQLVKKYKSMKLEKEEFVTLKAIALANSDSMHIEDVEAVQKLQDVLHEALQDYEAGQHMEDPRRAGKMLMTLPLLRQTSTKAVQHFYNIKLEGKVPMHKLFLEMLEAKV
Summary of the method: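 Exogenous NR-Gal4 chimera activity measured as reporter transcript induction after 24 h in transiently transfected HepG2 cells. RNA reverse-transcribed, PCR-amplified, 6-FAM-labelled and resolved by capillary electrophoresis; increase over DMSO baseline.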

[12] = target: Bile acid receptor (Homo sapiens) (UniProt Q96RI1); assay: ATG_FXR_TRANS: Attagene TRANS-FACTORIAL HepG2 Assay for Farnesoid X Receptor (FXR) (AID 2282979); conditions: HepG2 Attagene TRANS FXR-GAL4 reporter transcription;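 also: hits raise reporter mRNA above DMSO so AC50 marks FXR activation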
Sequence of Bile acid receptor (Homo sapiens) (Q96RI1 whole entry, looked up, the tested form may be a part): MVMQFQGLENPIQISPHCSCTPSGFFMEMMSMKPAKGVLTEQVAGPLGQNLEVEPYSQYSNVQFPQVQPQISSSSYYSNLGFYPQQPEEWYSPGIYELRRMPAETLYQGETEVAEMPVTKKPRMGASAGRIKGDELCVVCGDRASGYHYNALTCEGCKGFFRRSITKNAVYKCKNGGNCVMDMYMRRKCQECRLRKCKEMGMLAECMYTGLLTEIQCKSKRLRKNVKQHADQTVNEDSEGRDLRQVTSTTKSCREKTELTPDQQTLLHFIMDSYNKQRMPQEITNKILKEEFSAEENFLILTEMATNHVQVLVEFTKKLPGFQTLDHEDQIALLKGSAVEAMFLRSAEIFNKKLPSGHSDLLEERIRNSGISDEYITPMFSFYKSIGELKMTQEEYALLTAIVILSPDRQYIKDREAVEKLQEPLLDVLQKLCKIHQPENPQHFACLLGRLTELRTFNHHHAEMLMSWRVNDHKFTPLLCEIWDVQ
Summary of the method: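 Read-out: fluorescent reporter transcripts quantified by capillary electrophoresis after RT-PCR of total RNA. Source cells were HepG2 transiently carrying chimeric NR-GAL4 plus GAL4-UAS reporter units, dosed 24 h. Activity fitted upward relative to DMSO baseline.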

[13] = target: Oxysterols receptor LXR-alpha (Homo sapiens) (UniProt Q13133); assay: ATG_LXRa_TRANS: Attagene TRANS-FACTORIAL HepG2 Assay for human Liver X Receptor alpha (LXRa) (AID 2282980); conditions: HepG2 Attagene TRANS reporter, LXRa transactivation
Sequence of Oxysterols receptor LXR-alpha (Homo sapiens) (Q13133 whole entry, looked up, the tested form may be a part): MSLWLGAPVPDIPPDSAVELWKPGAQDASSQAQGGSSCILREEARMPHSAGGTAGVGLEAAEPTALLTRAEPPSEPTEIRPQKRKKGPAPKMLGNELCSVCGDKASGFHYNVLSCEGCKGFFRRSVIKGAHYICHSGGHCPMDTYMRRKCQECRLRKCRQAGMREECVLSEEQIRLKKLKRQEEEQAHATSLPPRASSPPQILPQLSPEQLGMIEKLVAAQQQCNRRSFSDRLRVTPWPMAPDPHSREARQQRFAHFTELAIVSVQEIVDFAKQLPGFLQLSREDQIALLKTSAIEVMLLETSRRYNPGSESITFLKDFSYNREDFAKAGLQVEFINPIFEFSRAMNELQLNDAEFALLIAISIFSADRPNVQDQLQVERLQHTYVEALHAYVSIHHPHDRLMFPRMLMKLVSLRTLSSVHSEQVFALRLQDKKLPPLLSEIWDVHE
Summary of the method: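 Read-out: reporter transcript levels by RT-PCR plus capillary electrophoresis, fluorescence intensity. Transiently transfected HepG2, exogenous NR-GAL4 chimera, GAL4-UAS reporters; 24 h compound exposure. Activity = increase over DMSO negative control.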

[14] = target: Oxysterols receptor LXR-beta (Homo sapiens) (UniProt P55055); assay: ATG_LXRb_TRANS: Attagene TRANS-FACTORIAL HepG2 Assay for human Liver X Receptor beta (LXRb) (AID 2282981); conditions: HepG2 Attagene TRANS GAL4-LXRb reporter, mRNA
Sequence of Oxysterols receptor LXR-beta (Homo sapiens) (P55055 whole entry, looked up, the tested form may be a part): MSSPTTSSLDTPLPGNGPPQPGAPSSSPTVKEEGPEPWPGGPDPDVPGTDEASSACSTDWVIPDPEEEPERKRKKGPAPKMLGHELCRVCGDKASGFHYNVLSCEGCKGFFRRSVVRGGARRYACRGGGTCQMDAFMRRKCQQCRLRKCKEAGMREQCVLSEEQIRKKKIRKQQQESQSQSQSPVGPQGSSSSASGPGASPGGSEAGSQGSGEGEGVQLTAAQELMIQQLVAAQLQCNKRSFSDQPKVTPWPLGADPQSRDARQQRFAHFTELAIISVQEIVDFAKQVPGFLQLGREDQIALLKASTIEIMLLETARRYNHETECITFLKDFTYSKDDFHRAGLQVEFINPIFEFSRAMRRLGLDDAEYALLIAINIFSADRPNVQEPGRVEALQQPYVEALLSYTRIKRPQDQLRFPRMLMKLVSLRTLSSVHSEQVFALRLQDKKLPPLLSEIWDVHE
Summary of the method: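 Multiplexed reporter assay, HepG2, 24 h dosing. Fluorescence of labelled RT-PCR products after capillary electrophoresis gives transcript level; positive fitting direction relative to DMSO.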

[15] = ATG_M_06_TRANS: Attagene TRANS-FACTORIAL HepG2 Assay for M06 Transcription Factor (Internal Marker) (AID 2282983); conditions: HepG2 Attagene TRANS M06 internal marker reporter
Summary of the method: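 Read-out: fluorescent reporter cDNA fragments resolved by capillary electrophoresis after RT-PCR and HpaI cut. Source cells were HepG2 carrying transfected multi-reporter GAL4 constructs, dosed 24 h. Increase over DMSO control analysed.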

[16] = target: Steroid hormone receptor ERR1 (Homo sapiens) (UniProt P11474); assay: ATG_ERRa_TRANS: Attagene TRANS-FACTORIAL HepG2 Assay for human Estrogen-Related Receptor alpha (ERRa) (AID 2282971); conditions: HepG2 Attagene TRANS reporter, ERRa transactivation
Summary of the method: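 Transfected HepG2, 24 h dosing, ERRa-Gal4 chimera driving GAL4-UAS reporter. Readout: reporter mRNA via RT-PCR plus capillary electrophoresis (fluorescence). Positive direction vs DMSO control.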

[17] = target: Nuclear receptor subfamily 4 group A member 2 (Homo sapiens) (UniProt P43354); assay: ATG_NURR1_TRANS: Attagene TRANS-FACTORIAL HepG2 Assay for human Nuclear Receptor Related Protein 1 (NURR1) (AID 2282985); conditions: HepG2 Attagene TRANS reporter, mRNA readout
Sequence of Nuclear receptor subfamily 4 group A member 2 (Homo sapiens) (P43354 whole entry, looked up): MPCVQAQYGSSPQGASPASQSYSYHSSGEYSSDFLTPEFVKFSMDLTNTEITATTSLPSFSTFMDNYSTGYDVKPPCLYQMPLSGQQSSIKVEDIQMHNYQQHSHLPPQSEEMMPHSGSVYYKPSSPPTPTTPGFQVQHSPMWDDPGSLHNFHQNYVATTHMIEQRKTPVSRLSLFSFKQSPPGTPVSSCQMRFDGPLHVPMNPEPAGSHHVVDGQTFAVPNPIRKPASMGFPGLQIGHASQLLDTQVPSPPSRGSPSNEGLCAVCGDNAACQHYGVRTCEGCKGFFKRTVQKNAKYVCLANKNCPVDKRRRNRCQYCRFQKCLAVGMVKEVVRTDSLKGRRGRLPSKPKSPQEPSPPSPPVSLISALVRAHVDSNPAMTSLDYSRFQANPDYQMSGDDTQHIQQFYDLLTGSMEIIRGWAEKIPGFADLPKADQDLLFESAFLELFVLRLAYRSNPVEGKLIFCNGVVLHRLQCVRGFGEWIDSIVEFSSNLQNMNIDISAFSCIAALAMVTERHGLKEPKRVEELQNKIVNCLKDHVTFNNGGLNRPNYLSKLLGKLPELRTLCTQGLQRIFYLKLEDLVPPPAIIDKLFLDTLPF
Summary of the method: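 Endpoint: reporter mRNA increase relative to DMSO. HepG2 cells transfected with reporter units, treated 24 h; RNA processed by RT-PCR, labelling, HpaI digestion and capillary electrophoresis.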

[18] = target: Estrogen receptor (Homo sapiens) (UniProt P03372); assay: ATG_ERa_TRANS: Attagene TRANS-FACTORIAL HepG2 Assay for human Estrogen Receptor alpha (ERa) (AID 2282970); conditions: HepG2 Attagene TRANS ERa GAL4 reporter, mRNA
Summary of the method: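 Reporter mRNA induction after 24 hours, detected by fluorescent RT-PCR and capillary electrophoresis, gives the read-out. Cells are HepG2 transiently transfected with GAL4-UAS reporter transcription units responding to chimeric NR-Gal4. Activity is taken as gain of signal over DMSO baseline.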

[19] = ATG_M_61_TRANS: Attagene TRANS-FACTORIAL HepG2 Assay for M61 Transcription Factor (Internal Marker) (AID 2282988; active = hit-call score of the fitted dose curve at least 0.9, where 1 is the maximum; inactive = score below 0.9); conditions: HepG2 Attagene TRANS M61 internal marker reporter
Summary of the method: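 Background-control reporter transcript, measured after 24 h chemical exposure of transiently transfected HepG2 cells carrying multiple GAL4-UAS reporter units. Read-out by RT-PCR with 6-FAM primer extension and capillary electrophoresis, gain of signal versus DMSO.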

Measured: AC50

C=CC(=O)OCC(CO)(COCC(COC(=O)C=C)(COC(=O)C=C)COC(=O)C=C)COC(=O)C=C
inactive: [2] | [3] | [4] | [7]
active: [1] 2.87 µM | [5] 7.52 µM | [6] 14.9 µM

CCc1cccc(CC)c1NC(=O)C(=O)O
not listed: [3] | [16] | [17] | [18] | [19]
inactive: all other assays above

C=CC(=O)OCCC(F)(F)C(F)(F)C(F)(F)C(F)(F)C(F)(F)C(F)(F)C(F)(F)C(F)(F)F
not listed: [2] | [10] | [11] | [13] | [15] | [18] | [19]
inactive: all other assays above

CCCCCC(C)OC(=O)COc1ccc(Cl)c2cccnc12 (configuration not stated)
inactive: [8] | [1] | [2] | [12] | [3] | [15] | [5] | [6] | [7]

O=C(CCCN1CCC(O)(c2ccc(Cl)cc2)CC1)c1ccc(F)cc1
active: [1] 50.3 µM
inactive: [5]

CC=O
inactive: [1] | [9] | [2] | [14] | [5] | [6] | [7]

c1cc[nH]c1
inactive: [16] | [2] | [15] | [5] | [6] | [7]

O=C1NS(=O)(=O)c2ccccc21
not listed: [2] | [8] | [11] | [12] | [15] | [16] | [18] | [19]
inactive: all other assays above

CS(=O)(=O)c1ccc([C@@H](CC2CCCC2)C(=O)Nc2cnccn2)cc1Cl
active: [1] 70.7 µM
inactive: [11] | [2] | [14] | [15] | [4] | [5]

CN(C)CCOC(c1ccccc1)c1ccccc1
inactive: [2] | [13] | [14] | [5]

Clc1ccc(Nc2nnc(Cc3ccncc3)c3ccccc23)cc1
inactive: [8] | [1] | [2] | [12] | [3] | [4] | [5] | [6] | [7]

CCOC(=O)c1nc(C(Cl)(Cl)Cl)n(-c2ccc(Cl)cc2Cl)n1
active: [18] 25.7 µM | [4] 100 µM | [17] 66 µM
inactive: [10] | [12] | [5] | [6] | [19] | [7]

OCC(CO)(CBr)CBr
inactive: [1] | [11] | [2] | [12] | [14] | [3] | [4] | [5] | [6] | [7]
